# A collection of fitness landscapes (doi:10.1126/science.1257360)
# Whole data set: some 140,000 sequences, median “enrichment ratio after two sorts for PhoP signalling” near 0, cut for the highest 2% near 11. The sample holds the highest values, similar sequences and a random draw of the others, so the mix is not that of the screen.
# B1: PhoQ; a variant is named by its letters at X, in order, P23837 (parent)
# chain: MKKLLRLFFPLSLRVRFLLATAAVVLVLSLAYGMVALIGYSVSFDKTTFRLLRGESNLFYTLAKWENNKLHVELPENIDKQSPTMTLIYDENGQLLWAQRDVPWLMKMIQPDWLKSNGFHEIEADVNDTSLLLSGDHSIQQQLQEVREDDDDAEMTHSVAVNVYPATSRMPKLTIVVVDTIPVELKSSYMVWSWFIYVLSANLLLVIPLLWVAAWWSLRPIEALAKEVRELEEHNRELLNPATTRELTSLVRNLNRLLKSERERYDKYRTTLTDLTHSLKTPLXXLQXXLRSLRSEKMSVSDAEPVMLEQISRISQQIGYYLHRASMRGGTLLSRELHPVAPLLDNLTSALNKVYQRKGVNISLDISPEISFVGEQNDFVEVMGNVLDNACKYCLEFVEISARQTDEHLYIVVEDDGPGIPLSKREVIFDRGQRVDTLRPGQGVGLAVAREITEQYEGKIVAGESMLGGARMEVIFGRQHSAPKDE
# Variants of: B1
# Test: enrichment ratio after two sorts for PhoP signalling (ratio (wild type AVST 3.29)); higher = more functional
# Conditions: with PhoP (E. coli)
row,Variant,enrichment ratio
1,ERYW,≤ 0.25
2,TEFV,8.47
3,FYGK,≤ 0.25
4,FRYA,≤ 0.25
5,WKER,≤ 0.25
6,FREH,≤ 0.25
7,EDQF,≤ 0.25
8,PKWA,≤ 0.25
9,MNPT,≤ 0.25
10,WRCA,≤ 0.25
11,GWPN,≤ 0.25
12,AEVM,46.8
13,AEHF,≤ 0.25
14,AEGM,≤ 0.25
15,AETM,≤ 0.25
16,AETS,20.8
17,AERM,≤ 0.25
18,AEDV,≤ 0.25
19,AESK,≤ 0.25
20,AETE,8.78
21,AETF,9.37

row,Variant,enrichment ratio
1,AESF,14.8
2,AETV,22.9
3,RWWL,≤ 0.25
4,RSVA,≤ 0.25
5,ECQN,≤ 0.25
6,VEAF,≤ 0.25
7,AEEL,≤ 0.25
8,AEKS,≤ 0.25
9,AEQC,16
10,AEFW,≤ 0.25
11,AETQ,≤ 0.25
12,AEVL,17.5
13,AETW,11.3
14,AKQC,≤ 0.25
15,AQQC,≤ 0.25
16,AERL,≤ 0.25
17,AEPC,≤ 0.25
18,AESC,32.1
19,YVCN,≤ 0.25
20,DGHV,≤ 0.25
21,VIEF,≤ 0.25

row,Variant,enrichment ratio
1,WKPN,≤ 0.25
2,EKAV,≤ 0.25
3,SRPM,≤ 0.25
4,STHE,≤ 0.25
5,STPM,15.9
6,STCK,12.3
7,STCS,10.8
8,SPPM,≤ 0.25
9,STCE,13.1
10,STCA,7.48
11,YTCK,≤ 0.25
12,SRCK,≤ 0.25
13,YTCE,≤ 0.25
14,STCI,12.3
15,TPLS,≤ 0.25
16,QDRE,≤ 0.25
17,ICDP,≤ 0.25
18,QAMT,≤ 0.25
19,QYWL,≤ 0.25
20,FCIR,≤ 0.25
21,RNQK,≤ 0.25

row,Variant,enrichment ratio
1,LNAP,≤ 0.25
2,THWI,≤ 0.25
3,YKPH,≤ 0.25
4,VKLF,≤ 0.25
5,AGWK,≤ 0.25
6,HECF,≤ 0.25
7,GMMH,≤ 0.25
8,HRMH,≤ 0.25
9,TEMH,134
10,VECH,24.1
11,GMCH,16.1
12,HECH,12.7
13,NRMH,≤ 0.25
14,VFCH,≤ 0.25
15,HECI,6.73
16,TCCH,7.95
17,GNCH,3.45
18,GFPY,≤ 0.25
19,DYYD,≤ 0.25
20,EPTC,≤ 0.25
21,QQYH,≤ 0.25
